Bioassay records from PubChem.
A selection: hits, their analogues and other compounds. The true share with any hit is near 1.6%.
KCNQ2 pot – potentiators of rat KCNQ2 potassium channel; O88943; CHO-K1 KCNQ2, FluxOR thallium flux fluorescence; stronger effect = higher value; B-score at 10 µM; 0.54% of 310,000 active; AID 2239;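 active = fluorescence ratio B-score at least 3 SD of library B-scores, with initial fluorescence B-score within 3 of them, cut at about 5.3 in these data; same plate scores as AID 2156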;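 also: B-score of peak minus minimum over baseline fluorescence ratio after K+ and Tl+ stimulus; positive B-score means potentiation of KCNQ2 with more thallium influx and brighter signal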
KCNQ2 inh – blocks the rat KCNQ2 potassium channel; 1.1% of 310,000 active; B-score at 10 µM; O88943; CHO-K1 KCNQ2, FluxOR thallium flux, 20 min; stronger effect = lower value; AID 2156;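 active = fluorescence ratio B-score at most minus 3 library SDs, with starting brightness B-score within 2 library SDs, cut at about -5.5 in these data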
Kir21 confirm – confirmation of mouse Kir2.1 potassium channel inhibitors; shares compounds with KCNQ2 pot; Kir2.1-expressing cells, FluxOR thallium flux fluorescence; stronger effect = lower value; 41% of 2,300 active; Tl flux remaining, % of negative control (stronger effect = lower value), % at 10 µM;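 active = Primary-screen hit whose thallium flux fell at least 3 control SD below untreated wells in both duplicates, with normal baseline fluorescence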;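 also: 0% = blank wells without stimulus and 100% = stimulated no-compound controls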
Target sequence (P35561 whole entry, looked up): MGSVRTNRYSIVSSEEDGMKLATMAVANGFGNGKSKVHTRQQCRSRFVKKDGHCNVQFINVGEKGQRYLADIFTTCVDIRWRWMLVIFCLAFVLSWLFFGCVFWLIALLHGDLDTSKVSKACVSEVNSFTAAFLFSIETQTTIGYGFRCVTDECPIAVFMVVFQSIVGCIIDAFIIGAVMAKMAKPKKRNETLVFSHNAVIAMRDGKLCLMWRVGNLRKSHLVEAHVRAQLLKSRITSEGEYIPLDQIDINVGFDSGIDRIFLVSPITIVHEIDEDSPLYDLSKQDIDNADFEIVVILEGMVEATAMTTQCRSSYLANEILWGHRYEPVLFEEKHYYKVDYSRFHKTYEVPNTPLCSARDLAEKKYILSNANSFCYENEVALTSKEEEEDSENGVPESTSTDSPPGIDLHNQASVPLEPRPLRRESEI
HEK293 ctr – parental HEK293 activity in Kir2.1 inhibitor counter-screen; 19% of 2,300 active; shares compounds with KCNQ2 pot; parental HEK293 cells, FluxOR thallium flux fluorescence; 0% = unstimulated blank wells; FluxOR signal as % of negative control (100 = no effect), % at 10 µM;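 active = dye signal at least 3 control SD above or below untreated wells in both duplicates, raw fluorescence within 3, either direction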;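 also: percent is based on the flux ratio of peak minus minimum fluorescence over baseline F0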
CHO-K1 ctr – counter-screen for KCNQ2 potentiators: effect in parental CHO-K1 cells; shares compounds with KCNQ2 pot; FluxOR thallium flux fluorescence; zero = vehicle mean+3SD, 100% = vehicle-minus-blank window; activity increase over 3SD of controls, % at 10 µM; 43% of 1,200 active; AID 2282;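 active = signal rise of at least 3 SD above the untreated control mean, in both duplicate wells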;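 also: counter screen of KCNQ2 potentiator hits so any rise reflects channel-independent effects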
KCNQ1 sel pot – selectivity of KCNQ2 potentiators: effect on human KCNQ1. shares compounds with KCNQ2 pot. activation over 3SD threshold, % at 10 µM. CHO KCNQ1 stable, FluxOR thallium flux fluorescence; beyond 3SD, as % of vehicle-control signal. 28% of 1,200 active;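 active = fluorescence ratio rise of at least 3 SD of vehicle wells above their mean, in both replicate wells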;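 also: 0% = vehicle mean plus 3 SD and 100% = vehicle minus unstimulated blank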
KCNQ2 pot conf – confirmation of rat KCNQ2 potassium channel potentiators; 68% of 1,200 active; shares compounds with KCNQ2 pot; potentiation, less the hit threshold, % at 10 µM; CHO-KCNQ2 cells, FluxOR thallium flux fluorescence;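 active = fluorescence ratio rising 3 SD or more over the vehicle control mean in both replicates, plus primary screen hit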;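 also: peak minus minimum thallium fluorescence divided by baseline after K/Tl stimulus; 0% = vehicle mean plus 3 SD and 100% = vehicle minus unstimulated blank difference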
Kir21 spec – mouse Kir2.1 off-target activity of KCNQ2 potentiators. HEK293 Kir2.1, FluxOR thallium flux fluorescence. 2% of 1,200 active. shares compounds with KCNQ2 pot. activity over 3SD threshold, % at 10 µM;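 active = fluorescence ratio rise of at least 3 SD above the vehicle-control mean, seen in both replicates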;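 also: 0% = vehicle mean plus 3 SD and 100% = vehicle minus no-stimulus blank window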
KCNQ2 W236L pot – KCNQ2 potentiators acting on retigabine-insensitive rat KCNQ2 W236L mutant. shares compounds with KCNQ2 pot. CHO KCNQ2-W236L, automated patch clamp current. current increase over 3SD of negative controls (%), stronger effect = higher value, % at 25 µM. 10% of 940 active;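 active = current increase at least 3 SD of the untreated controls above them in both duplicate recordings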
* = called active by the depositor; i = inactive; . = no result given.

SMILES | KCNQ2 pot | KCNQ2 inh | Kir21 confirm | HEK293 ctr | others
OCCCn1c(C2CCCN2c2nc(-c3ccc(Cl)cc3)cs2)nc2cc(Cl)c(N3CCCCC3)cc21 (centres undefined) | 8.1* | i | i | i | CHO-K1 ctr=13*;KCNQ1 sel pot=-21;KCNQ2 pot conf=8.9*;Kir21 spec=-26;KCNQ2 W236L pot=i
COC(=O)NNC(=O)c1ccc(C(C)(C)C)cc1 | . | i | . | .
COc1cc(OC)cc(OC(=O)C2CCN(S(=O)(=O)c3ccc(OC)c(OC)c3)CC2)c1 | . | i | . | .
CC1=C(C(=O)OCc2ccccc2)C(c2ccc3c(c2)OCO3)NC(=O)N1CCCC(=O)O (centres undefined) | 1.1 | i | . | .
COc1ccccc1CNC(=O)COC(=O)c1cccc(S(=O)(=O)N2CCCCC2)c1 | . | i | . | .
Cn1c(NCc2ccc(Cl)cc2)nc2ccccc21 | . | i | 25%* | i
O=[N+]([O-])c1ccc(NC(=S)NCc2ccc(F)cc2)cc1 | 21* | i | . | . | CHO-K1 ctr=-7;KCNQ1 sel pot=11*;KCNQ2 pot conf=42*;Kir21 spec=-51;KCNQ2 W236L pot=i
O=C(CN(c1ccccc1)S(=O)(=O)c1ccccc1[N+](=O)[O-])Nc1cccnc1 | 2.8 | i | . | .
Cc1c(C)n2c(SCC(=O)N3CCOCC3)nnc2[nH]c1=O | . | i | . | .
COc1cccc(CC(=O)Nc2ccc3nc(C)sc3c2)c1 | . | i | . | .
C=CCSc1nc(N)c(C#N)c(-c2ccc(C)cc2)c1C#N | . | i | . | .
CC(=O)n1cc(C(C[N+](=O)[O-])SCCN)c2ccccc21 (centres undefined) | -7.3 | -7.3* | 50%* | 76%*
CC(C)c1cc(Br)ccc1OCCCN1C(=O)NC(C)(C)C1=O | . | i | i | i
CC(=O)c1ccc(N2CCN(C(=O)c3cccs3)C(C)C2)c(F)c1 (centres undefined) | 0.56 | i | . | .
O=C(Oc1ccc(C(=S)N2CCOCC2)cc1)c1ccccc1[N+](=O)[O-] | . | i | . | .
O=C(Oc1ccc(=O)n(-c2ccccc2)n1)c1ccccc1 | . | i | 61%* | i
CN(C(=O)COC(=O)c1ccccc1NCc1ccco1)c1c(N)n(Cc2ccccc2)c(=O)[nH]c1=O | . | i | . | .
O=c1c2ccccc2nc(SCc2ccccc2)n1Cc1ccco1 | 0.28 | i | . | .
C=CCn1c(=S)[nH]c2sc3c(c2c1=O)CCCC3 | 11* | i | i | 298%* | CHO-K1 ctr=-4;KCNQ1 sel pot=-25;KCNQ2 pot conf=63*;Kir21 spec=-25;KCNQ2 W236L pot=i
Cc1ccc(O)c(C(=O)CC(=O)c2ccc(Cl)cc2)c1 | 6.2* | i | i | i | CHO-K1 ctr=-9;KCNQ1 sel pot=-18;KCNQ2 pot conf=-11;Kir21 spec=-34
COCc1cccc(C(=O)NC(c2ccccc2)c2ccccc2)c1 | . | i | . | .
C/C(=N\NC(=O)C1CC1)c1ccc(N2CCOCC2)cc1 | 0.08 | i | . | .
CC(=O)Oc1c(-c2ccc(Br)o2)oc2ccccc2c1=O | 16* | i | i | 462%* | CHO-K1 ctr=114*;KCNQ1 sel pot=-8;KCNQ2 pot conf=62*;Kir21 spec=-19;KCNQ2 W236L pot=i
Cc1ccc(N(CC(=O)NCc2ccccc2)C(=O)c2csnn2)cc1 | 1.6 | i | . | .
COc1ccc(CNC(=O)C(C#N)c2nc3ccccc3nc2N2CCCC2)cc1 (centres undefined) | . | i | . | .
SMILES | KCNQ2 pot | KCNQ2 inh | Kir21 confirm | HEK293 ctr | others
COC(=O)c1sccc1NC(=O)C1CC2CCC1C2 (centres undefined) | 1.1 | i | . | .
COc1ccc(CN(C)CC(O)COC(c2ccccc2)c2ccccc2)c(OC)c1OC (centres undefined) | . | i | 54%* | i
COc1ccc(/C(N)=N/OC(=O)CCc2ccccc2)cc1OC | . | i | . | .
Cc1ccc(OCC(COCc2ccccc2)NC(C)C)cc1 (centres undefined) | . | i | . | .
CC(C)(C)OC(=O)N1CCC[C@H]1c1nnc(SCc2ccccc2)o1 | . | i | . | .
COc1ccc(C(CNC(=O)COc2ccc(C)c(C)c2)N2CCCCC2)cc1 (centres undefined) | . | i | . | .
COc1ccc(CN(C)C(=O)c2cnc(OC)cc2C(F)(F)F)c(OC)c1 | 0.51 | i | . | .
Cc1ccc(NC(=O)CSCC(=O)Nc2ccccc2N2CCCC2)cc1 | 1.4 | i | 74%* | 74%*
N#Cc1c(NCc2ccccc2)ccnc1Cl | 0.93 | i | . | .
Cc1occc1C(=O)N1CCN(S(=O)(=O)c2ccccc2)CC1 | . | i | . | .
CCOC(=O)CCC(NC(=O)CCCC(=O)NC(CCC(=O)OCC)C(=O)OCC)C(=O)OCC (centres undefined) | 0.3 | i | . | .
Cc1ccc(S(=O)(=O)NCC(C)n2nc(C)cc2C)cc1 (centres undefined) | 2.7 | i | . | .
Cc1ccc(CNS(=O)(=O)c2ccc(CN3C(=O)c4cccnc4C3=O)cc2)o1 | 0.45 | i | . | .
Cc1[nH][nH]c(=O)c1C(c1ccc(-c2cccc(C(=O)O)c2)o1)c1c(C)[nH][nH]c1=O | . | i | . | .
COC(=O)COc1c(Cl)cc(Cl)c2ccc(C)nc12 | . | i | . | .
CC(=O)c1cc(F)ccc1OCC(=O)N1CCCc2ccccc21 | . | i | 54%* | i
Cn1c(=S)[nH]c2scc(-c3cccs3)c2c1=O | 19* | i | i | 465%* | CHO-K1 ctr=119*;KCNQ1 sel pot=-12;KCNQ2 pot conf=88*;Kir21 spec=-2;KCNQ2 W236L pot=i
O=C(Nc1cccc(NC(=O)c2ccco2)c1)c1cccc(Br)c1 | 1.4 | i | . | .
COc1cccc(NC(=O)c2cc3ccccc3o/c2=N\O)c1 | . | i | . | .
Cc1cccc(NC(=O)CCCc2ccccc2)c1 | . | i | . | .
COc1ccc(-c2sc(C(=O)c3ccc(Cl)cc3Cl)cc2CC(=O)O)cc1 | . | i | . | .
COc1ccc2nc(NNC(=O)c3cc(=O)c4ccccc4o3)sc2c1 | 13* | i | i | i | CHO-K1 ctr=-14;KCNQ1 sel pot=-8;KCNQ2 pot conf=-24;Kir21 spec=-21
NS(=O)(=O)c1ccc(NC(=O)COC(=O)COc2ccc(Br)cc2)cc1 | 0.44 | i | . | .
CCOc1ccc(N=Nc2ccc(O)c3ncccc23)cc1 | 23* | i | i | i | CHO-K1 ctr=13*;KCNQ1 sel pot=12*;KCNQ2 pot conf=-20;Kir21 spec=-21
Cc1cc(C)c2c(CC(=O)NNC(=O)c3ccccc3)coc2c1 | 1.6 | i | . | .
CCN1C(C(=O)Nc2cc(C)on2)=C(O)c2ccccc2S1(=O)=O | 1.7 | i | . | .
